Here are results for 14 compounds from PubChem BioAssay (NCI).

This is part of a sample that, as a whole, favours compounds with a hit. Of some 83,000 tested, about 20% had one in any assay.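 For each line, cells grew in 96-well plates with the test compound present at a single concentration for 48 hours.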 Values without a mark were called inactive. Active and inactive are the calls of the source. How the source made its calls: active means growth percent below 10; inactive means the rest.

Holding throughout (assay): NCI-60 one-dose screen, 48 h (100 = growth as untreated, 0 = no growth, -100 = all killed)
What all share (conditions): 10 µM unless noted

Assay [1] has as its system NCI-H23 lung.
For assay [2], the system named is NCI-H226 lung.
Assay [3] has as its system NCI-H322M lung.
For assay [4], the system named is HOP-62 NSCLC.
The test system of assay [5] is NCI-H460 lung.
Assay [6] has as its system HOP-92 NSCLC.
Assay [7] relates to NCI-H522 lung.
Assay [8] has as its system A549/ATCC NSCLC.
The test system of assay [9] is 786-0 renal.
In assay [10] the test system is COLO 205 colon.

For the compound `COc1ccc(C2C(C#N)=C(N)Oc3c2ccc2ccccc32)cc1` (stereo not given), the growth was 52.8% in [1]; 39.4% in [2]; 67.8% in [3]; 37.3% in [4]; 14.6% in assay [5]; 48.4% in [6]. For the same compound, the growth in assay [7] is 3.93% (active); in assay [8], 57.1%; in assay [9] it was 73.1%; in assay [10], 91.1%.
`COc1ccc(Nc2[nH]n3c(=O)cc(C)nc3c2C(N)=O)c(OC)c1`: the growth in assay [1] is 100%; in assay [2] it was 97.4%; in assay [3], 96%; in [4], 85.9%; in assay [5] it was 105%; in assay [6] it was 73.1%. The growth in [7] is 84.9%; in assay [8], 89.5%; in assay [9], 99.1%; in assay [10] it was 102%.
In the case of `CCCCCCCCCCCCNC(=O)[C@H]1CSC(c2ccsc2)N1` (stereo not given in full), the growth in [1] was -52.9% (active); in [2], -74.1% (active); in assay [3] it was 3.58% (active); in assay [4] it was -94.7% (active); in assay [5], -80.1% (active); in assay [6] it was -10% (active). Also, the growth is 32.7% in assay [7], 63.7% in assay [8], -94.8% (active) in assay [9] and 84% in assay [10].
For the compound `CN1C(=O)N(C)C2C1NN=c1s/c(=C\C=C\c3ccccc3)c(=O)n12` (stereo not given), the growth in [1] was 64.3%; in [2], 61.9%; in assay [3], 68.4%; in assay [4], 67.3%; in assay [5], 23.3%; in [6], 63.9%. Moreover, the growth in assay [7] is 38.7%; in [8], 52.7%; in assay [9] it was 71.3%; in assay [10], 42.1%.
For the compound `CCN(CC)c1ccc(N=O)cc1`, the growth in assay [1] was 81.7%; in assay [2], 101%; in assay [3], 87.7%; in [4], 91.8%; in assay [5], 58.9%; in assay [6] it was 51.9%. Moreover, the growth was -80.9% (active) in [7], 59.7% in [8], 91.8% in [9] and 13.9% in assay [10].
Consider `COc1cc(/C=C/C(=O)/C=C/c2cc(OC)c3c(c2)OCO3)cc2c1OCO2`, for which the growth in assay [1] was 80.5%; in [2], 78.8%; in [3], 108%; in assay [4], 106%; in assay [5], 105%; in [6], 83.9%. Further, the growth in [7] was 101%; in [8], 93.5%; in [9], 100%; in assay [10] it was 96.5%.
With `c1ccc(-c2nc(N3CCNCC3)c3nc(-c4ccccc4)oc3n2)cc1`, the growth in assay [1] is -56.6% (active); in assay [2], -61.3% (active); in [3] it was 82%; in assay [4], -78.2% (active); in [5] it was -73.7% (active); in assay [6] it was 42%. For the same compound, the growth is -82.1% (active) in assay [7], -77.2% (active) in assay [8], -98.7% (active) in [9] and -84% (active) in assay [10].
Turning to `COc1ccc(C(=O)N2NC(=O)/C(=C/c3ccc(Br)cc3)N=C2c2ccccc2)cc1`, the growth in [1] was 93.8%; in assay [2], 95.1%; in assay [3], 90.6%; in [4] it was 46.6%; in [5], 96.9%; in assay [6], 64.4%. Further, the growth in assay [7] is 85.3%; in [8], 87.6%; in [9], 90.4%; in assay [10], 105%.
Take `O=C(Nc1ccncc1)C(=O)c1cn(S(=O)(=O)c2ccccc2F)c2ccccc12`: the growth was 25.9% in [1]; 56.8% in [2]; 97.2% in [3]; 38.4% in assay [4]; 75.8% in assay [5]; 24.6% in [6]. Further, the growth in assay [7] was -24.6% (active); in assay [8], 71.8%; in assay [9], 36.9%; in [10], 103%.
Take `Cn1c(=O)c2[nH]c(C3CC=CCC3)nc2n(C)c1=O` (stereo not given): the growth in assay [1] is 98.2%; in assay [2] it was 103%; in [3], 102%; in assay [4], 90.5%; in assay [5] it was 109%; in assay [6] it was 70.1%. Moreover, the growth in assay [7] is 98%; in assay [8], 106%; in [9], 105%; in assay [10], 97.4%.
With `O=C1Nc2ccc3c(c2/C1=C\c1cc2c(cc1Br)OCO2)OCO3`, the growth in [1] is 19.5%; in assay [2], 13.4%; in [3] it was 1.4% (active); in assay [4] it was -21.3% (active); in [5], -31.2% (active); in [6], -5.47% (active). Also, the growth in assay [7] is 16.4%; in assay [8], 27.9%; in [9] it was 10.7%; in [10] it was -37.1% (active).
Consider `COC(=O)C1CCCN1C(=O)[C@@H]1CCCN1C(=O)[C@H](Cc1c[nH]c2ccccc12)NC(=S)Nc1cc(C(F)(F)F)cc(C(F)(F)F)c1` (stereo not given in full), for which the growth in assay [1] is 69%; in assay [2], 75.7%; in assay [3] it was 74.7%; in assay [4], 80.2%; in assay [5] it was 22.3%; in assay [6], 17%. Further, the growth was 46% in [7], 37.1% in assay [8], 37.6% in assay [9] and 66.5% in assay [10].
Regarding `O=[N+]([O-])c1ccc(-c2cn(-c3ccccc3)c(-c3ccccc3)n2)cc1`, the growth in assay [1] was 78.7%; in assay [2], 95.4%; in assay [3], 40.5%; in [4] it was 62.4%; in assay [5], 35.3%; in [6], 81.2%. Further, the growth in assay [7] is 44.6%; in assay [8] it was 55.6%; in assay [9] it was 92.5%; in [10], 101%.
Consider `Nc1nc(-c2ccccc2)c(CCCOc2ccc(NC(=O)CBr)cc2)c(=O)[nH]1`, for which the growth in assay [1] is 94.4%; in [2] it was 100%; in assay [3], 135%; in [4], 134%; in [5], 108%; in assay [6] it was 99.6%. The growth in assay [7] is 71.8%; in [8] it was 93.3%; in assay [9], 115%; in assay [10], 118%.
